Data published in PubChem BioAssay (NCI).
The panel holds about 83,000 compounds, 20% with a hit somewhere; the sample as a whole holds those more often.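 The endpoint reported here, percent growth, reads 100 for growth as untreated, 0 for no net growth and -100 for all cells dead.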 Unmarked numbers belong to inactive results. Activity calls are given as the source filed them.

Tested on: NCI/ADR-RES ovarian
Assay: NCI-60 one-dose screen, 48 h (100 = growth as untreated, 0 = no growth, -100 = all killed)
Settings: 10 µM unless noted
Method: Growth inhibition of the NCI/ADR-RES human […] tumor cell line is measured as a screen for anti-cancer activity. Cells are grown in 96 well plates and exposed to the test compound for 48 hours. Compounds are tested at a single concentration, which is 10^-5 M for most compounds. The reported endpoint is percent growth (GI% or GIPRCNT), where numbers from 0 - 100% represent growth inhibition, and numbers from -100% - 0 represent cell death. For example, a value of 40 represents 60% growth inhibition. A value of 0 means no net growth occurred over the course of the experiment. A value of -40 indicates 40% of cells at the beginning of the experiment died by the end of the experiment. A value of -100 means all cells are dead at the end of the experiment.
NCI-60 Human Tumor Cell Lines Screen was performed using the standard one-dose NCI protocol, which is described in more detail at https://dtp.cancer.gov/discovery_development/nci-60/default.htm.
Compounds with GIPRCNT values below 10 were considered active. Activity score was based on GIPRCNT using the following formula: […]
Score is 0 for GIPRCNT values of 100 or above, 50 for GIPRCNT values of 0, and 100 for GIPRCNT values of -100.

Going from `C#CC(=O)/C=C/CCCCCCC#CC(=O)CCC(=O)C#CCCCCCC/C=C/C(=O)C#C` to `CN[C@@H](CCCNC(N)=NC/C=C(/C)CCC=C(C)C)C(=O)N(C)[C@@H](CCCNC(N)=NCC=C(C)C)C(=O)N[C@H](C)[C@H](OS(=O)(=O)O)c1ccc(OS(=O)(=O)O)c(COS(=O)(=O)O)c1`, the growth rises from 11% to 105%.

Going from `Cc1ncc(CO)c(C(=O)O)c1O` to `CCNc1cc(S(=O)(=O)O)ccc1C`, the growth falls from 104% to 102%.

Going from `O=C(C[n+]1cccc(Br)c1)c1ccc2c(c1)CCCC2` to `CCC1CN2C(=N1)c1ccccc1-c1cc(Cl)ccc12` (stereo not given), the growth falls from 102% to 21.3%.

Compared with `CCn1c(C)nc([N+](=O)[O-])c1Sc1nc(N)nc2nc[nH]c12`, `c1coc(CSc2ncnc3nc[nH]c23)c1` is higher in growth: 25.5% for the first, 106% for the second.

Going from `O=C(Nc1ccc(F)cc1)Nc1ccc(Cl)c([N+](=O)[O-])c1` to `COc1ccc(-c2ccc(NC(=O)Nc3cccc(C(F)(F)F)c3)c(C)n2)cc1`, the growth rises from 14.1% to 53.2%.

Compared with `O=C(Nc1ccc(-n2ccc3c(NC(=O)c4ccccc4)nccc32)cc1)c1ccc(Cl)c(C(F)(F)F)c1`, `COc1ccc(-c2nnc(SCC(=O)Nc3ccc(C(=O)/C=C/c4ccc(OC)c(OC)c4)cc3)o2)cc1` is higher in growth: 22.9% for the first, 90.1% for the second.

Compared with `COc1ccccc1S(=O)(=O)Nc1ccc2c3c(cc(-c4cnn(C)c4)nc13)C(=O)N2C`, `COc1cc(NS(C)(=O)=O)ccc1Cc1c2ccccc2nc2ccccc12` is higher in growth: 35.9% for the first, 62.3% for the second.

First: CCc1c(C)c2cc(-n3c(-c4ccc(OC)cc4)csc3=N)c(O)c(C)c2oc1=O
Second: COc1ccc(-c2cnc(-c3ccc(F)cc3)[nH]2)cc1
The growth of the first is lower: 11.4% for the first, 115% for the second.

Going from `Fc1cccc(F)c1C#Cc1ccc2cccnc2c1` to `c1cncc(-c2nc3ccccc3[nH]2)c1`, the growth rises from 90.8% to 96.1%.

Going from `C=CC(=O)NC(=O)Nc1ccccc1Cl` to `O=C(N/N=C/c1ccccc1O)c1ccccc1O`, the growth falls from 105% to 21%.

Going from `CCCCOc1c(N)cc(Cl)cc1C(=O)OCCN(CC)CC` to `CCCOC(=O)c1ccc([N+](=O)[O-])o1`, the growth falls from 107% to 104%.

First: CN1CCN(CC(=O)N(C)c2ccc(N=C(c3ccccc3)c3c(O)[nH]c4ccc(C#N)cc34)cc2)CC1
Second: O=C(Cn1c2ccccc2c2ccncc21)N/N=C/c1c[nH]c2ccccc12
The growth of the first is higher: 106% for the first, 94.6% for the second.

Going from `COc1ccc(/C=C/C(=O)c2ccc(Oc3ncnc4ccccc34)cc2)cc1OC` to `C=CCOc1ccc(/C(Cl)=N/N=C(\Cl)c2cc(OC)c(OC)c(OC)c2)cc1`, the growth falls from 80.3% to 77.6%.

Going from `CS(=O)(=O)OCC(COS(C)(=O)=O)C(c1ccccc1)c1ccccc1` to `O=C1C(Cl)=C(Nc2cccc3cc4ccccc4nc23)C(=O)c2ccccc21`, the growth falls from 99% to 42.8%.

Going from `Nc1nccc(=S)[nH]1` to `S=c1[nH]nc(Cn2c3ccccc3c3ccncc32)o1`, the growth falls from 107% to 102%.

First: CCC1S/C(=N\N=C(/C)c2ccco2)N(c2ccccc2)C1=O (stereo not given)
Second: Nc1ncnc2c1c(-c1ccc(Oc3ccccc3)cc1)nn2C[C@@H]1SSC[C@H]1O
The growth of the first is higher: 105% for the first, 48.3% for the second.

Compared with `Nc1nc(Nc2ccc(OCc3cccc(F)c3)cc2)c2c(n1)[nH]c1ccc(O)cc12`, `O=c1c2ccccc2sc2c(NCCCNCCO)nc3ccccc3c12` is lower in growth: 32.3% for the first, 31.5% for the second.

`O=C(Nc1cccc(-n2ccc3c(NC(=O)c4ccccc4)nccc32)c1)c1cccc(C(F)(F)F)c1` was tested, and the growth was -1.18% (active).
`COc1ccc2c(c1)nnn1c3ncccc3c(N=O)c21` was tested, and the growth was -8.17% (active).
In the case of `C#C[C@@]1(O)[C@@H](CO)O[C@@H](n2cc(C(F)(F)F)c3c(N)ncnc32)[C@@H]1O`, the growth is reported as 6.08% (active).
`CCCCCn1ncc(-c2c(O)c(O)cc3c(O)c(-c4c(C)cc5c(-c6cnn(CCCCC)n6)c(O)c(O)cc5c4O)c(C)cc23)n1` was tested, and the growth was 2.37% (active).
In the case of `CN(C)C(=O)Nc1nc2cc(Cl)c(Cl)cc2[nH]1`, the growth is reported as 3.19% (active).
In the case of `CC[C@@]1(O)C(=O)OCc2c1cc1n(c2=O)Cc2c-1nc1ccccc1c2/C=N/OC(C)(C)C`, the growth is reported as 1.09% (active).
